Drawing on PubChem BioAssay AID1700 (The Scripps Research Institute Molecular Screening Center, 2009), this text covers inhibition for 64 compounds.

Screen size: about 290,000 compounds; about 670 (0.23%) were called active. For the sample, actives were picked, then their nearest neighbours and some compounds at random. A number with no mark means an inactive call.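 Rule for the calls: active = inhibition above a per-plate limit of that plate's mean compound inhibition plus 3 SD (cut at about 60% in these data); inactive = the rest.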

The nature of this experiment: suppression of KLF5 promoter-driven luciferase – DLD-1 cells, luminescence, primary screen (AID 1700).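 Note: 0% = DMSO wells and 100% = LY294002 at 200 µM; higher means less KLF5 promoter-driven luciferase light.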 The following applies: DLD-1 KLF5 promoter-luciferase reporter, at 5 µM, hits give high values. A general note: In a reporter assay the amount or activity of a reporter protein is the signal.
One may read the inhibition as the drop in the measured response relative to a control, in per cent. `O=C(NCc1ccccc1)C(c1ccccc1)N(C(=O)c1csnn1)c1ccc(F)cc1` (centres undefined): the inhibition was -8.26%.
On to `Cc1ccc(C(=O)NCCc2nnc(SCC(=O)Nc3cccc(C(=O)O)c3)n2C)cc1`, for which the inhibition is -36.2%.
The result for `CCNC(=O)CCc1nc(-c2ccc(C)cc2)no1` reads -43.2%; that for `Cc1ccc(CNS(=O)(=O)c2ccc3c(c2)N(C)CCO3)cc1`, -12.4%; that for `COc1cc(NC(=O)C2=C(C)OCCS2)c(Cl)cc1C(=O)NCCN1CCN(C)CC1`, -25.5%.
The result for `CN(NC(=O)c1ccccc1F)c1nc(C(F)(F)F)nc2ccccc12` reads 68.7% (active).
The figure for `CC(C)C(C)NC(=O)COc1nc2ccccc2nc1N(C)C1CCCCC1` (centres undefined) is -6.02%.
For `O=C(Nc1nonc1-c1ccc(Cl)cc1)c1ccco1`, the inhibition is -1.44%.
For `Cc1ccc(CNC(=O)CCS(=O)(=O)c2ccc3c(c2)CC(C)N3C(=O)C2CC2)o1` (centres undefined), the inhibition is -9.9%.
The figure for `COc1ccccc1CNS(=O)(=O)c1ccc2c(c1)NC(=O)CS2` is -51%; for `CC(=O)N1CC(=O)N(CC(=O)Nc2ccc(Br)cc2)C1=S` it is -0.85%; for `CCc1ccccc1S(=O)(=O)Cc1ccc(C(=O)NCCc2ccccc2)o1` it is -41.4%.
`COc1ccc(NC(=O)/C(Cl)=C(/Cl)S(=O)Cc2ccc(C)cc2)cn1` (centres undefined): the inhibition is 89% (active).
For the compound `CCN1C(=NCCc2cccnc2)N[C@@H](c2ccccc2)C(C(=O)OC)=C1C`, the inhibition is -22%.
The figure for `Cc1ccc(NC(=S)NCc2ccccc2Cl)c(C)c1` is -3.59%; for `COc1ccc(CNc2nccs2)cc1` it is -8.32%.
`COc1cc2c(cc1O)[C@H](Cc1ccc(Oc3cc(C[C@@H]4NCCc5cc(OC)c(O)cc54)ccc3O)cc1)NCC2`: the inhibition is -7.79%.
On to `Cc1ccccc1N1CCN(S(=O)(=O)c2ccc3ccccc3c2)CC1`, for which the inhibition was -6.9%.
The result for `CCCCCNC(=O)C1c2ccccc2Oc2ccccc21` reads -20.8%; that for `CCN(CC)S(=O)(=O)c1ccc(N2CC(C(=O)NCc3cccnc3)CC2=O)cc1` (centres undefined), -14.9%; that for `CCOc1ccccc1NC(=O)Cn1nnc(C(=O)NCc2cccs2)c1N`, 72.7% (active).
For the compound `Nc1ccc(-c2nnc(-c3ccccc3)o2)cc1`, the inhibition is -131%.
As for `COc1ccccc1/C=N\Nc1cc(C)nc(-n2nc(C)cc2C)n1`, the inhibition is -41.2%.
For the compound `Cc1ccc(S(=O)(=O)N(Cc2ccccc2)c2ccccn2)cc1[N+](=O)[O-]`, the inhibition was -20.6%.
The figure for `CCOC(=O)c1sc(NC(=O)c2ccncc2)nc1C` is -25.1%.
The result for `COc1ccc(OC)c(CCNC(=O)c2nn(C)c3c2CS(=O)(=O)c2ccccc2-3)c1` reads -12.5%; that for `CC1CCN(C(=O)Cn2nnnc2CN2CCOCC2)CC1`, -8.54%.
As to `O=C(NCC1CCCO1)c1cc2c([nH]c3ccccc32)c(-c2ccc(F)cc2)n1` (centres undefined), the inhibition was 12.1%.
With `CCCc1ccc(OCC(O)CN2CCN(CCO)CC2)cc1` (centres undefined), the inhibition was 7.32%.
As for `Nc1ccc2nn(-c3ccc(Cl)cc3)nc2c1`, the inhibition is 97.7% (active).
Consider `Cc1ccc2[nH]c(=O)c(CN(CC3COCCO3)C(=O)Nc3ccccc3C)cc2c1` (centres undefined), for which the inhibition was 18.1%.
On to `C=CCc1ccccc1OCC(=O)N/N=C/c1ccccc1OCC`, for which the inhibition was -10.7%.
The figure for `COc1cccc(N(CC(=O)NC2CCCCCC2)S(=O)(=O)c2ccccc2)c1` is -3.24%.
The result for `CCOc1cc(-c2conc2N)cc(OCC)c1OCC` reads 5.84%; that for `O=C(c1cc(-c2ccc(Cl)cc2)on1)N1CCN(c2ccccc2)CC1`, -69.1%; that for `COc1cccc(-c2cc(C(=O)N3CCN(c4ccccc4OC)CC3)no2)c1`, -15.2%.
The result for `CN1CCN(C(=O)CCc2nc(-c3ccc(Cl)cc3)no2)CC1` reads -29.1%.
For `Cc1cccc(NC(=O)CSCC(=O)Nc2nnc(C3CC3)s2)c1`, the inhibition was -22.8%.
The figure for `COc1ccccc1N1CCN(C(=O)c2cc(=O)c3cc(C)ccc3o2)CC1` is 15.1%; for `COc1ccc2[nH]cc(/C=C(/C#N)S(=O)(=O)c3ccccc3)c2c1` it is -24.4%; for `NC(=O)c1ccc(Nc2ccc3nonc3c2[N+](=O)[O-])cc1` it is -33%.
In the case of `COc1cc(C(=O)NC2CCN(Cc3ccccc3)CC2)cc(Cl)c1OC(C)C`, the inhibition was 0.72%.
The result for `Cc1ccc(S(=O)(=O)N2CCN(C(=O)CSc3cc(C)ccc3C)CC2)c(C)c1` reads -17.8%; that for `CCOC(=O)CSC1=C(C#N)C(c2ccco2)C(C(=O)OCc2ccccc2)=C(C)N1` (centres undefined), -11.8%.
Take `COc1ccc(Cc2nnc(SCC(=O)Nc3ccc(C)c(C)c3)o2)cc1OC`: the inhibition is -24.5%.
With `COc1ccc(C(C)NC(=S)NC2CCCCC2)cc1OC` (centres undefined), the inhibition is -29.8%.
The result for `COc1ccc(Cc2nnc(N/N=C/c3ccccc3O)[nH]c2=O)cc1OC` reads 102% (active); that for `CC/C(=N\NC(=O)c1c(C)nc2ccccn12)c1ccc(Cl)cc1`, -19.6%; that for `COCC(=O)N=Nc1c(O)[nH]c2ccccc12`, 6.53%.
The figure for `CC(C)c1ccc(NC(=O)Cn2ncc3ccccc32)cc1` is -106%; for `CSc1ccc(/C=N\NC(=O)COc2ccc(Cl)cc2Br)cc1` it is -9.23%; for `CCn1c(SCC(=O)Nc2nccs2)nnc1-c1ccncc1` it is 102% (active).
Regarding `O=S(=O)(c1cc(Cl)ccc1Cl)N1CCN(Cc2ccco2)CC1`, the inhibition is -4.75%.
The result for `COC(=O)c1ccc(COc2ccc(/C=C/C(=O)c3ccc(OC)c(CSCC(=O)O)c3)cc2OC)cc1` reads 26.8%; that for `CN(CCO)c1ccc(/C=N/Nc2nncc3ccccc23)cc1`, 68.3% (active).
As for `CCC(C(=O)NCc1cccnc1)n1nc(C)c2sc3ccccc3c2c1=O` (centres undefined), the inhibition is -24.5%.
On to `Cc1cc(N)n2nc(-c3ccc(C(C)(C)C)cc3)cc2n1`, for which the inhibition was -77.7%.
The figure for `COc1ccc(NC(=O)C(C)N2c3cccc4cccc(c34)S2(=O)=O)c(OC)c1` (centres undefined) is -5.03%; for `Cc1nn2c(c1-c1ccccc1)N=C(c1ccco1)CC2c1ccccc1` (centres undefined) it is -26.4%.
The figure for `Cc1cccc(OCC(=O)Nc2ccc(NC(=O)c3ccco3)c(C)c2)c1` is -14.3%; for `O=C1CSc2ccc(S(=O)(=O)NCc3ccccc3)cc2N1` it is 11.2%; for `CCn1c(=S)sc2c(=O)n(CC(=O)Nc3cccc(Br)c3)c(C)nc21` it is -3.48%.
The figure for `CCNC(=O)CCc1nc(-c2ccc(C(C)(C)C)cc2)no1` is 61.9% (active).
Take `CC[C@H]1CN2CCc3cc(OC)c(OC)cc3[C@@H]2C[C@@H]1C[C@H]1NCCc2cc(OC)c(OC)cc21`: the inhibition was 106% (active).
